From PubChem BioAssay (NCATS)
Values without a mark were called inactive. Inconclusive results are not listed. A call without a number means that no potency is given here. Calls of active or inactive are those of the source. Unless noted, calls follow the shape of the dose curve; as a rule, active = well fitted curve in the direction sought with a large enough effect; inconclusive = small, poorly fitted or top-dose-only effect, or another doubt; inactive = no such curve, though single readings can be large; an effect the other way counts as inactive or inconclusive.

Experiments:
[1] = AP1 Signaling Pathway (AID 357; active = well fitted curve in either direction with a large enough effect, not every such curve was filed as active;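 also: ME-180 reporter cells stimulated with EGF at its EC50 level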); conditions: ME-180 AP-1-bla reporter, EGF-induced, beta-lactamase ratio, 5 h; at 7.69 µM (top of the series) unless noted
In short: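 Modulation of EGF-driven AP-1 transcription was assessed with a beta-lactamase reporter in ME-180 cells. Compound and EC50 EGF were co-incubated 5 hours at 37 °C before 2.5-hour CCF4 loading at room temperature and dual-emission reading.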

[2] = target: Cytochrome P450 1A2 (Homo sapiens) (UniProt P05177); test: p450-cyp1a2 (AID 410; calls by dose curve; also: potency is read from the fitted curve at half-maximal effect)
In short: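 O-Demethylation of luciferin 6' methyl ether by human CYP1A2 is monitored as luciferase luminescence. Substrate sits at Km (100uM); enzyme is 20nM. Values are scaled to 57 uM furafylline as maximal inhibition.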

[3] = NFAT Signaling Pathway (AID 444; active = well fitted curve in either direction with a large enough effect, not every such curve was filed as active;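 also: carbachol stimulus at about its EC50 of 1 µM final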); conditions: Jurkat NFAT-bla M1, carbachol, beta-lactamase ratio, 5 h; at 7.69 µM (top of the series) unless noted
In short: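 Jurkat cells carrying an NFAT-driven β-lactamase reporter and co-transfected muscarinic M1 receptor were treated with compound plus carbachol (1 uM final, an EC50 level) for 5 h at 37 °C. CCF4 loading followed for 1 h at RT; 460/530 nm ratio gave %activity.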

[4] = target: Glucocorticoid receptor (Homo sapiens) (UniProt P04150); test: GR-GFP Redistribution (AID 450;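 active = compounds whose dose series gives a full or clear partial fitted curve of increased nuclear translocation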; also: potency is read from the fitted curve at half-maximal effect); conditions: U2OS GR-GFP nuclear translocation, laser cytometry, 2 h
Chain of Glucocorticoid receptor (Homo sapiens) (P04150 whole entry, looked up, the tested form may be a part): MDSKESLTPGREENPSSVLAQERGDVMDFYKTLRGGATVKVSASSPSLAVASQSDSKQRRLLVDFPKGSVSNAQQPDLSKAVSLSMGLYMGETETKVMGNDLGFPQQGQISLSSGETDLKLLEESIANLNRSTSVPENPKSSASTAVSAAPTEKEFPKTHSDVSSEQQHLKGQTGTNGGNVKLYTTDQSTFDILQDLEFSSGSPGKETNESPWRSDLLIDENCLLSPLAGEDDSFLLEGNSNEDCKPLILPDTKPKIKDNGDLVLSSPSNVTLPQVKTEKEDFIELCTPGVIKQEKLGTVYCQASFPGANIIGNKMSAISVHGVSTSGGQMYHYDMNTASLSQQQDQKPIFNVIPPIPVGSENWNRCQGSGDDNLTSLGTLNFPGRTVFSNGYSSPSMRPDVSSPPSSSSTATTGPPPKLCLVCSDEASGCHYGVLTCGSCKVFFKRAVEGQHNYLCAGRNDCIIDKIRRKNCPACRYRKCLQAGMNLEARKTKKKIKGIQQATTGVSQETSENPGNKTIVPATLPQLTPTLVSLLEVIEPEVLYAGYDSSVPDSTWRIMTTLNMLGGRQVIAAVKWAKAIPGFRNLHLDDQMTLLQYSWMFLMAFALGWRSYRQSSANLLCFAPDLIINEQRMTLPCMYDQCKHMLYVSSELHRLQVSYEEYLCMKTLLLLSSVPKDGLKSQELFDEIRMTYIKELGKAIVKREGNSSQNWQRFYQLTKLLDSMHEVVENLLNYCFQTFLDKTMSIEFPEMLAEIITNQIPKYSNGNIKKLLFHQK

[5] = target: Glucocorticoid receptor (Homo sapiens) (UniProt P04150); test: GR-EFC Redistribution (AID 451; calls by dose curve; also: potency is read from the fitted curve at half-maximal effect); conditions: CHO-K1 GR-EFC translocation, beta-gal luminescence, 2 h
In short: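 CHO-K1 cells stably expressing nuclear-localized β-gal enzyme acceptor and GR fused C-terminally to the enzyme donor fragment; ligand-driven nuclear translocation restores β-gal by complementation. Compounds titrated up to 46 uM final, 2 h at 37 °C; luminescence read.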

[6] = target: 3',5'-cyclic-AMP phosphodiesterase 4B (Homo sapiens) (UniProt Q07343); test: qHTS Assay for Inhibitors of PDE-IV (AID 607; active = well fitted activation curve with a large enough effect in the main read-out, with a control signal flat, not every such curve was filed as active)
In short: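 HEK293 ACTOne cells with CNG channel (1000/well), endogenous PDE4; membrane potential dye, compounds up to 22.9 uM final. Fluorescence Ex 535/Em 590; RO 20-1724 (100 uM final) as reference.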

[7] = target: Cytochrome P450 2C9 (Homo sapiens) (UniProt P11712); test: qHTS Assay for Inhibitors and Substrates of Cytochrome P450 2C9 (AID 883); also: nearly all actives have a fitted effect of over 60% in size
Chain of Cytochrome P450 2C9 (Homo sapiens) (P11712 whole entry, looked up): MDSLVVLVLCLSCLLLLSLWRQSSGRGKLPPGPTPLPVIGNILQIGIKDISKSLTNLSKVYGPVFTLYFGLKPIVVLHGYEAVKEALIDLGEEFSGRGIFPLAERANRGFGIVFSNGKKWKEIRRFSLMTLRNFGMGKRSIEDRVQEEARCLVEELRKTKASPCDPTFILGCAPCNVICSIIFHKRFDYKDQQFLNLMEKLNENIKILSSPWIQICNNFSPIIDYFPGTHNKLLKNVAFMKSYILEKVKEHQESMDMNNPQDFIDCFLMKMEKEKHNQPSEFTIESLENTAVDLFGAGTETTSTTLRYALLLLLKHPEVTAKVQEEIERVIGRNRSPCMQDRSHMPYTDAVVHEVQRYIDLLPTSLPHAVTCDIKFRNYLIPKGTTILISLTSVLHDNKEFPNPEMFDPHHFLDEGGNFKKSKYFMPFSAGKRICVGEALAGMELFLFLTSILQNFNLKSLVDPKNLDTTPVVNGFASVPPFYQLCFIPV
In short: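 A luminogenic readout tracked human CYP2C9 (10nM) converting deoxyluciferin (100uM, at KM) in 25mM KPO4 during 60 min at 37C with regenerated NADPH. Values normalized to 57uM sulphaphenazole as complete inhibition.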

[8] = target: Cytochrome P450 2C19 (Homo sapiens) (UniProt P33261); test: qHTS Assay for Inhibitors and Substrates of Cytochrome P450 2C19 (AID 899); also: nearly all actives have a fitted effect of over 60% in size; also: potency is read from the fitted curve at half-maximal effect
Chain of Cytochrome P450 2C19 (Homo sapiens) (P33261 whole entry, looked up): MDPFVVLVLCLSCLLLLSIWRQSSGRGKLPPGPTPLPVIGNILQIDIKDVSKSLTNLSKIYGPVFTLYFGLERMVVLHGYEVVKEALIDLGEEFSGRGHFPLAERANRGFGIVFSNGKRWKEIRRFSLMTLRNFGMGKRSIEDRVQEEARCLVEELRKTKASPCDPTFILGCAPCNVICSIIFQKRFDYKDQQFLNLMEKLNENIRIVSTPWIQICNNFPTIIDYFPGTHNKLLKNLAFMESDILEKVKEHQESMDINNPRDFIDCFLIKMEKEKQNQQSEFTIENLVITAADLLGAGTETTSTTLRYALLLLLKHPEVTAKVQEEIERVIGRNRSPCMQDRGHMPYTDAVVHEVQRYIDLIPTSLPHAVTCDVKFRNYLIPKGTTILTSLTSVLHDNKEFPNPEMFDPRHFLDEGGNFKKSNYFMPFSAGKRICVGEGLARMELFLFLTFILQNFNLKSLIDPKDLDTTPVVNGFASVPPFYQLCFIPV
In short: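 NADPH-dependent conversion of Luciferin-H EGE (10uM, at KM) by 5nM enzyme in 50mM KPO4, 60 min at 37C following 10 min compound preincubation. Stopped with luciferin detection buffer; luminescence read after 20 min.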

[9] = Stat Signaling Pathway (AID 446; active = well fitted curve in either direction with a large enough effect, not every such curve was filed as active;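 also: ME-180 cervical cancer cells given 40 pM IL-6 alongside compound; SIE-controlled beta-lactamase reporter measured as 460/530 nm FRET emission ratio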); conditions: ME-180 (cervical carcinoma) SIE beta-lactamase reporter, IL-6 stimulated, 5 h; at 7.69 µM (top of the series) unless noted
In short: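 Normalization used AC90 stimulation (300 pM IL-6) and AC90 inhibition (125 nM pan-JAK inhibitor at 40 pM IL-6). The underlying signal is SIE-driven beta-lactamase in ME-180 cells after 5 h IL-6 exposure with compound.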

[10] = target: Mitogen-activated protein kinase 10 (Mus musculus) (UniProt Q61831); test: JNK3 AlphaScreen Assay (AID 530; active = well fitted curve in either direction with a large enough effect, not every such curve was filed as active;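 also: kinase came from lysate of stimulated human HepG2 cells; signal reports phosphorylation of biotinylated GST-cJun 1-79 at Ser73 with 10 µM ATP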)
In short: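 Phosphorylation of biotinylated GST-cJun(1-79) at Ser73 is measured by AlphaScreen proximity luminescence. Enzyme is JNK3 in HepG2 lysates activated with interleukin-1beta and tumor necrosis factor alpha; ATP is 10 uM final.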

[11] = target: Guanine nucleotide-binding protein G(i) subunit alpha-1 (Homo sapiens) (UniProt P63096); test: qHTS Assay for Inhibitors of RGS12 GoLoco Motif Activity (Green Fluorophore) (AID 879);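 also: negative values mean loss of peptide binding seen as reduced polarization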
Chain of Guanine nucleotide-binding protein G(i) subunit alpha-1 (Homo sapiens) (P63096 whole entry, looked up): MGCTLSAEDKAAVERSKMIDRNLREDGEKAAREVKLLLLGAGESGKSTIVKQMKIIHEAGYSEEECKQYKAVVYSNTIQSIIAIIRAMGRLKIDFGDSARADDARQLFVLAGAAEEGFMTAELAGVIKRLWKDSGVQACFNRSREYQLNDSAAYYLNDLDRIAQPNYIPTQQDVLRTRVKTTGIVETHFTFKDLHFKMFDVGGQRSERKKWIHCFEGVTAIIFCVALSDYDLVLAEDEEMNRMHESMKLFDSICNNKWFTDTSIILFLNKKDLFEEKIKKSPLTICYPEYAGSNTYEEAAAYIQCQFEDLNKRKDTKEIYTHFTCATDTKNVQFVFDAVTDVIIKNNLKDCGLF
In short: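 A drop in FITC polarization marked displacement of the FITC-tagged RGS12 GoLoco peptide (10 nM) from Gαi1 (50 nM). Compounds were incubated 10 min at room temperature in Tris pH 7.5 buffer containing 150 mM NaCl, 0.1 mM GDP and 0.05% NP40; unlabeled peptide titration served as control.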

[12] = target: Cytochrome P450 3A4 (Homo sapiens) (UniProt P08684); test: qHTS Assay for Activators of Cytochrome P450 3A4 (AID 885); also: nearly all actives have a fitted effect of over 65% in size
Chain of Cytochrome P450 3A4 (Homo sapiens) (P08684 whole entry, looked up): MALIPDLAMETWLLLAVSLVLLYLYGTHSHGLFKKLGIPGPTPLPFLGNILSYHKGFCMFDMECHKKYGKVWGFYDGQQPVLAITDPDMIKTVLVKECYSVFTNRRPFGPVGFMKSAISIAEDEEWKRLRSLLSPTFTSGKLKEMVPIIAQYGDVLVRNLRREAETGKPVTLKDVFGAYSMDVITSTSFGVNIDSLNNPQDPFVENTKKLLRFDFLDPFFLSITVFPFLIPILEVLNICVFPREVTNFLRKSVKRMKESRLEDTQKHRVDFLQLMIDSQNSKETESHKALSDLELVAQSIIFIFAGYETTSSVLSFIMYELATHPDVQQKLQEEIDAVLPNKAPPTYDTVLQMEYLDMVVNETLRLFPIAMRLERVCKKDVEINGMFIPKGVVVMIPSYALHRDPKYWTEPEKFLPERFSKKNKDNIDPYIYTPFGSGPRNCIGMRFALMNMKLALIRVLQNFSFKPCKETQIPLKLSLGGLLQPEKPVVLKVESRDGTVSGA
In short: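 Human CYP3A4 dealkylates Luciferin-PPXE to luciferin, which luciferase detection converts to light. Substrate was at its KM (25uM), buffer 200mM KPO4, reaction 60 min at RT.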

[13] = target: Pyruvate kinase (Leishmania mexicana) (UniProt Q27686); test: qHTS Validation Assay for Inhibitors of Leishmania Mexicana Pyruvate Kinase (AID 945)
Chain of Pyruvate kinase (Leishmania mexicana) (Q27686 2-499 E452W): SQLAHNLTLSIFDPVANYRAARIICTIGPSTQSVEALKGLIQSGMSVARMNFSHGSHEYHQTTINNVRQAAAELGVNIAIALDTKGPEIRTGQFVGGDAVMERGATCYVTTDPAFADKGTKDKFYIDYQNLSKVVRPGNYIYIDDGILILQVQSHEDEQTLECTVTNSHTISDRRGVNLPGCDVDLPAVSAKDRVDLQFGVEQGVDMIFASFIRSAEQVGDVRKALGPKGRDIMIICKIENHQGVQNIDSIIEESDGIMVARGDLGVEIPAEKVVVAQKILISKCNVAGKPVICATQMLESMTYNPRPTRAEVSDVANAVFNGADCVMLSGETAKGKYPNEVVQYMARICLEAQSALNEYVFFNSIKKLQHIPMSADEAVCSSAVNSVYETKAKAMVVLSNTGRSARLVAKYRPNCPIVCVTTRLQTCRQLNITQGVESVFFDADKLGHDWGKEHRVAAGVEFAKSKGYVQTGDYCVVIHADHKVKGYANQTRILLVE
In short: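 Mutant LmPYK (E451W), 0.2 nM, plus 0.5 mM PEP and 0.1 mM ADP in 50 mM imidazole pH 7.2 containing 0.01% Tween 20 and 0.05% BSA. Incubated 1 h at room temperature; luminescence via PKLight, normalized to DMSO.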

[14] = target: Pyruvate kinase PKM (Homo sapiens) (UniProt P14618); test: qHTS Assay for Activators of Human Muscle Pyruvate Kinase (AID 954; active = well fitted curve in the direction sought with a large enough effect, not every such curve was filed as active)
Chain of Pyruvate kinase PKM (Homo sapiens) (P14618 whole entry, looked up): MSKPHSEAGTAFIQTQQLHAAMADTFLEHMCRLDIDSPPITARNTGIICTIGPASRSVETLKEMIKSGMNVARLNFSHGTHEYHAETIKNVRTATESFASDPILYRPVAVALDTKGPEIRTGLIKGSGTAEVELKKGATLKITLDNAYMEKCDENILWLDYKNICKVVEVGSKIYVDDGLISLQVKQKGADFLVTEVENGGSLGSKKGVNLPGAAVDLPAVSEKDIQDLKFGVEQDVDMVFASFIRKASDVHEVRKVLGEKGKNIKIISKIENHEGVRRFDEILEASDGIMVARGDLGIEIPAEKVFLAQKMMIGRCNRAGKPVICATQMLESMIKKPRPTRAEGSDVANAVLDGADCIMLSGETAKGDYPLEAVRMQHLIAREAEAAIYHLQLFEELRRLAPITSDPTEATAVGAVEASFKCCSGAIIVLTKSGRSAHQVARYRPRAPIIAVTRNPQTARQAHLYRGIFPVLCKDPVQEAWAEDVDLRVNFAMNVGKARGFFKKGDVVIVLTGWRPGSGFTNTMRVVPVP
In short: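 Compound pinned into substrate mix (0.5 mM PEP, 0.1 mM ADP), then 0.1 nM PKM2 added; 1 h, RT. Stop/detection luciferase reagent added, luminescence read. Normalized to no-inhibition and no-enzyme or reference-inhibitor controls.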

[15] = target: Alpha-galactosidase A (Homo sapiens) (UniProt P06280); test: Counterscreen for Glucocerebrosidase Inhibitors: qHTS Assay for Human alpha-Galactosidase at pH 4.5 (AID 992)
Chain of Alpha-galactosidase A (Homo sapiens) (P06280 whole entry, looked up): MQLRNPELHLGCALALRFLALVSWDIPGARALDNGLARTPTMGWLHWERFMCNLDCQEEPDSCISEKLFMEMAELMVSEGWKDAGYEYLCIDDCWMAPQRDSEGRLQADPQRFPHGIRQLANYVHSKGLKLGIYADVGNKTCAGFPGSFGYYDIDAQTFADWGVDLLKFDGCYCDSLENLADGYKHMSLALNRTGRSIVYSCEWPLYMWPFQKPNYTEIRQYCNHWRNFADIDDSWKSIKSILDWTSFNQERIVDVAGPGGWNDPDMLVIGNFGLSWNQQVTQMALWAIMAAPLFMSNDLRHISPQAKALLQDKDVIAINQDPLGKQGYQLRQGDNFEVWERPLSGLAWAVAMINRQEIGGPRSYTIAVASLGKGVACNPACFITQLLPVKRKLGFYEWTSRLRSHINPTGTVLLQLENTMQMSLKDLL
In short: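 Steps: enzyme (2 nM final), then compound across 0.7 nM to 77 uM, then 80 uM fluorogenic galactopyranoside substrate; incubate 20 min at room temperature; quench at pH 10; measure fluorescence at 365/440 nm.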

[16] = qHTS Assay for Identification of Small Molecule Antagonists for NFkB Signaling Pathway (AID 895; active = well fitted inhibition curve with a large enough effect in the signal ratio, with a control signal flat, not every such curve was filed as active; the % refers to the signal ratio)
In short: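 NFkB-bla ME-180 cervical carcinoma cells with beta-lactamase reporter under NFkB response element; compounds added, then TNF alpha at 10 pM final (EC50), 5 h at 37 C. LiveBLAzer substrate 2 h, room temperature; emission 460/530 nm at 405 nm excitation.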

[17] = target: Muscarinic acetylcholine receptor M1 (Rattus norvegicus) (UniProt P08482); test: qHTS Assay for Antagonists of Acetylcholine Muscarinic M1 Receptor: Kinetic Measurement of Intracellular Calcium Response (AID 943);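 also: Fluo-4 calcium signal as peak divided by basal fluorescence over 4 min; nearly all actives have a fitted effect of over 75% in size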
Chain of Muscarinic acetylcholine receptor M1 (Rattus norvegicus) (P08482 whole entry, looked up): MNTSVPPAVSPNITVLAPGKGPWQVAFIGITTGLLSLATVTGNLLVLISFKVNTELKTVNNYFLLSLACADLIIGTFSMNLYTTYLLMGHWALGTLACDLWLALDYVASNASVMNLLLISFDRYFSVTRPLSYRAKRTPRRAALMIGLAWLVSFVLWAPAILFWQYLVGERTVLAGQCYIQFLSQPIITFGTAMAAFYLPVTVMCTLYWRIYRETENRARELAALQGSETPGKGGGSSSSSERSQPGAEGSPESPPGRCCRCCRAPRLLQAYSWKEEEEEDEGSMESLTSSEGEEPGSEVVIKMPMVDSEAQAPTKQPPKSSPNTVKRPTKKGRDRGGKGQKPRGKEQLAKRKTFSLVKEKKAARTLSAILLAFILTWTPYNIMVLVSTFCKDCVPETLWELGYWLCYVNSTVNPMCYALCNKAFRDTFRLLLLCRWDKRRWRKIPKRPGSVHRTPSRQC
In short: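 Antagonism is measured as inhibition of the carbachol-evoked calcium rise in CHO cells transfected with rat M1. Cells are dye-loaded, exposed to compound for 10 min, then stimulated with 100 nM carbachol (EC80).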

[18] = target: Muscarinic acetylcholine receptor M1 (Rattus norvegicus) (UniProt P08482); test: qHTS Assay for Antagonists of Acetylcholine Muscarinic M1 Receptor: Measurement of IP-One Response (AID 944); also: nearly all actives have a fitted effect of over 75% in size
In short: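 Antagonist mode with rat M1 receptor transfected into CHO cells. Compound is added first for 10 min, carbachol at its EC80 follows for 30 min, and lysis reagents then allow TR-FRET detection of accumulated IP1.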

[19] = target: alpha-glucosidase (Oryza sativa, rice) (UniProt Q653V4); test: Counterscreen for Glucocerebrosidase Inhibitors: qHTS Assay for Rice alpha-Glucosidase at pH 5.0 (AID 997)
In short: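 Endpoint fluorogenic assay at pH 5.0: compounds (0.7 nM to 77 uM) titrated against 4 nM rice enzyme and 400 uM 4-MU-alpha-glucoside for 20 min at room temperature; NaOH/glycine stop, read ex 365/em 440 nm, Hill-fitted AC50.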

[20] = qHTS Assay for Identification of Small Molecule Agonists for Thrombopoietin (TPO) Signaling Pathway (AID 917)
In short: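 Cell-based luciferase reporter screen. Mouse Ba/F3 line stably expressing human TPO receptor; IL-3 removed overnight before plating. Co-treatment with compound and EC50 TPO (26 pM), 24 hrs at 37 C, then luminescence.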

Row | Structure (SMILES) | activity change, negative = inhibition [1] | Potency [2] | activity change, negative = inhibition [3] | Potency [4] | Potency [5] | Potency [6] | Potency [7] | Potency [8] | activity, negative = inhibition [9] | Potency [10] | outcome [11] | Potency [12] | outcome [13] | outcome [14] | outcome [15] | Potency [16] | Potency [17] | Potency [18] | Potency [19] | outcome [20]
1 | N[C@H](COP(=O)(O)O)C(=O)O | -5.61% [at 38 µM] | inactive | 1.24% [at 38 µM] | > 46 µM | > 46 µM | inactive | inactive | inactive | – | – | – | – | – | – | – | – | – | – | – | –
2 | C#C[C@@]1(O)CC[C@H]2[C@H]3CCC4=Cc5oncc5C[C@]4(C)[C@@H]3CC[C@@]21C | -22.8% [at 38 µM] | 12.6 µM (active) | – | > 46 µM | > 46 µM | – | – | – | 6.25% [at 38 µM] | inactive | – | – | – | – | – | – | – | – | – | –
3 | C[C@@]12C(=O)OC(=O)[C@@]1(C)[C@H]1CC[C@@H]2O1 | -102% [at 38 µM] (active) | inactive | -104% [at 38 µM] (active) | – | > 46 µM | inactive | inactive | inactive | – | inactive | inactive | inactive | inactive | inactive | inactive | – | – | – | – | –
4 | O=C1C(=O)c2ccccc2C(O)=C1C(C1=C(O)c2ccccc2C(=O)C1=O)c1ccc(Cl)cc1 | -18% | 3.98 µM (active) | -12.1% | > 46 µM | > 9.22 µM | inactive | – | 3.98 µM (active) | – | inactive | – | inactive | – | – | – | – | – | – | – | –
5 | COc1c2c(nc3ccccc13)O[C@@H]([C@@](C)(O)CO)C2 | -14.5% [at 38 µM] | 15.8 µM (active) | -2.6% [at 38 µM] | > 46 µM | > 46 µM | inactive | – | – | – | inactive | inactive | – | – | inactive | inactive | inactive | inactive | inactive | inactive | –
6 | Nc1c2c(nc3ccccc13)CCC[C@H]2O | 1.75% [at 38 µM] | 10 µM (active) | 0.441% [at 38 µM] | > 46 µM | – | inactive | inactive | – | – | inactive | inactive | – | inactive | inactive | inactive | inactive | inactive | inactive | – | inactive
7 | Cc1ccc(SCN2CCCCC2)cc1 (tested in a mixture with another compound) | -5.94% | 3.98 µM (active) | 16.7% | > 46 µM | > 9.22 µM | inactive | – | – | – | inactive | – | – | – | – | – | – | – | – | – | –
8 | O=c1[nH]c(=O)n([C@H]2C[C@H](O)[C@H](CO)O2)cc1Br | 14.9% [at 38 µM] | inactive | 2.6% [at 38 µM] | – | – | inactive | inactive | inactive | 4.48% [at 38 µM] | inactive | – | – | – | – | – | – | – | – | – | –
9 | COc1cc2nc(N3CCN(C(=O)OCc4ccccc4)[C@H](C(=O)NC(C)(C)C)C3)nc(N)c2cc1OC | -7.79% [at 38 µM] | inactive | 3.46% [at 38 µM] | > 46 µM | > 46 µM | inactive | – | – | – | inactive | inactive | inactive | inactive | inactive | inactive | inactive | – | inactive | – | –
10 | C[N+](C)(C)c1cc2c(nn1)Nc1ccccc1S2 | -0.66% | 2 µM (active) | – | > 46 µM | > 9.22 µM | inactive | – | – | 19.9% | inactive | – | – | – | – | – | – | – | – | – | –
11 | CN1[C@@H]2CC[C@H]1CC(NC(=O)c1nn(C)c3ccccc13)C2 (stereo partly drawn) | -1.02% [at 38 µM] | inactive | -9.68% [at 38 µM] | > 46 µM | > 46 µM | inactive | – | – | – | inactive | inactive | – | inactive | inactive | inactive | – | inactive | inactive | inactive | inactive
12 | Cc1cn([C@H]2C=C[C@H](CO)O2)c(=O)[nH]c1=O | 11.1% [at 38 µM] | inactive | 4.45% [at 38 µM] | – | – | inactive | inactive | inactive | 23.6% [at 38 µM] | – | – | – | – | – | – | – | – | – | – | –
13 | CCc1cccc2c3c([nH]c12)[C@](CC)(CC(=O)O)OCC3 | 6.07% [at 38 µM] | inactive | -5.71% [at 38 µM] | – | – | – | – | inactive | – | inactive | – | – | – | – | – | – | – | – | – | –
14 | Nc1nc(Cl)nc2c1ncn2[C@@H]1O[C@@H](COP(=O)(O)OP(=O)(O)OP(=O)(O)O)[C@@H](O)[C@H]1O | 18.9% [at 38 µM] | inactive | 9.46% [at 38 µM] | > 46 µM | > 46 µM | inactive | – | – | – | inactive | inactive | – | inactive | inactive | inactive | inactive | inactive | inactive | inactive | –
